Screening data: PubChem BioAssay, Buhrlage Lab, Dana-Farber Cancer Institute and Novartis Institutes for BioMedical Research (Cambridge, Mass)
In the library only some 13% were active in any assay of this set; here they are far more common.
USP30 inh – inhibitors of human USP30 deubiquitinase; Q70CQ3; purified USP30, Ub-rhodamine cleavage fluorescence; inhibition, % at 25 µM; 47,000 compounds, 5.3% hits; AID 1645860
Target sequence (Q70CQ3 whole entry, looked up): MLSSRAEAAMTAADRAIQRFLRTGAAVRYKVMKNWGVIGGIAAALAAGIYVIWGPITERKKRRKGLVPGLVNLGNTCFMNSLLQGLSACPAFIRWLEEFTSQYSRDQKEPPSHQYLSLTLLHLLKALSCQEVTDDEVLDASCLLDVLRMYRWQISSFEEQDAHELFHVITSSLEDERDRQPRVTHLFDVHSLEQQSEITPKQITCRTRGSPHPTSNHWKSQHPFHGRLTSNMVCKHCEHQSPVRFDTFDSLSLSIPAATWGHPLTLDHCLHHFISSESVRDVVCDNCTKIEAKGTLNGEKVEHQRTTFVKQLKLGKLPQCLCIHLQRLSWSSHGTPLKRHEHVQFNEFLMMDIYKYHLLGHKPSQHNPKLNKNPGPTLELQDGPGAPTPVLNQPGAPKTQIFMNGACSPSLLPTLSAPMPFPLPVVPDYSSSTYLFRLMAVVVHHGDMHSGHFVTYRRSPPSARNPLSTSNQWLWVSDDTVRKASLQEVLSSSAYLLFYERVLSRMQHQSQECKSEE
USP10 block – blocks human USP10 ubiquitin-rhodamine cleavage | Q14694 | purified USP10, Ub-rhodamine fluorescence, 60 min | inhibition, % at 20 µM | 47,000 compounds, 1.1% hits
USP17 block – inhibitors of human USP17 deubiquitinase; purified USP17, Ub-rhodamine cleavage fluorescence, 3 h; inhibition, % at 50 µM; 47,000 compounds, 6.5% hits
USP28 inh – inhibitors of human USP28 deubiquitinase; purified USP28, Ub-rhodamine cleavage fluorescence, 30 min; 47,000 compounds, 3% hits; AID 1645857; inhibition, % at 25 µM
USP8 block – blocks human USP8 ubiquitin-rhodamine cleavage; 47,000 compounds, 4.2% hits; P40818; inhibition, % at 20 µM; purified USP8, Ub-rhodamine cleavage fluorescence, 30 min
Numbers without * were called inactive; nt = no result shown. Rule as the data show it: active = inhibition above about 30%; inactive = the rest.

SMILES	USP30 inh	USP10 block	USP17 block	USP28 inh	USP8 block
O=C(Nc1ccc(-c2ccno2)cc1)C1CCN(S(=O)(=O)c2cccnc2)CC1	-31	-2	-16	-10	-18
CN(CC(=O)Nc1ccc2c(c1)OCO2)S(=O)(=O)c1cccs1	3	-1	14	7	50*
O=C(Nc1nc2c(s1)CCCC2)c1cn(-c2ccccc2)nc1-c1ccccc1	4	7	18	11	28
O=C(NCc1ccccc1F)c1c(O)c2cnn(Cc3ccccc3)c2[nH]c1=O	1	16	32*	11	80*
Cc1ccccc1NC(=O)C1CCN(S(=O)(=O)c2ccc3c(c2)OCCCO3)CC1	74*	4	69*	14	7
CC(C)(C)c1ccc(/C=C/C(=O)Nc2ccc3c(c2)OCCO3)cc1	-8	8	-2	34*	-9
COCCNC(=O)CCCn1c(=O)c2cc(OC)c(OC)cc2n(CC(=O)N2CCCc3ccccc32)c1=O	29	0	22	8	8
CCOC(=O)c1cc2c(ccn2C)n1Cc1ccccc1C#N	-322	-7	-23	-63	26
CCCCc1ccc(-c2cc(C(=O)NCCN3CCOCC3)c3cc(Br)ccc3n2)cc1	79*	-2	14	0	-16
CCCn1c(-c2ccc(OC)cc2)nc2ccccc21	nt	0	-4	nt	4
c1ccc(CNc2ccc(-c3nc(-c4ccccc4)no3)nn2)cc1	-21	6	10	-10	42*
Cc1noc(-c2ccc(=O)n(Cc3cccc(C(F)(F)F)c3)c2)n1	-8	-2	-1	4	-6
c1ccc(COc2ccc3[nH]c4c(c3c2)CCCCCC4)cc1	-26	0	42*	3	-3
COc1cccc(OCCOc2ccc(-c3nc4sc5c(c4c(=O)[nH]3)CCC(C)C5)cc2OC)c1 (stereo unspecified)	18	2	8	5	-25
O=C1CC(C(=O)Nc2ccccc2)N=C(N2CCN(c3ccccc3F)CC2)N1 (stereo unspecified)	33*	6	2	18	24
Cc1ccc(C)c(N(C)C(=O)c2nn(C)c3c2CSc2ccccc2-3)c1	39*	6	nt	27	13
CC1CCC2(CC1)CC(=O)c1ccc(OCC(=O)O)cc1O2 (stereo unspecified)	28	1	8	6	14
COc1ccc(NC(=O)CSc2nnc(C(C)Oc3ccccc3)n2C)cc1 (stereo unspecified)	-3	2	-15	1	-31
Cc1ccc(CNc2cc(-n3cccn3)ncn2)cc1	-3	5	20	31*	0
CC(O)(CS(=O)(=O)Cc1ccccc1)C(=O)Nc1ccc(Cl)cc1Cl (stereo unspecified)	9	2	8	6	15
CCSc1nc(NCC2CCCO2)c2c3c(sc2n1)COC(C)(C)C3 (stereo unspecified)	-58	-9	-33	-29	-44
CCOc1ccc(NC(=O)Cn2c(=O)n(CC(=O)NCc3ccc(C)cc3)c(=O)c3sccc32)cc1	70*	18	nt	15	30
Cc1ccc(-c2nnc(NC(=O)c3c(F)cccc3F)s2)cc1	12	3	3	3	9
O=C(COc1ccc(Cl)cc1Cl)NCCCc1ccccc1	32*	11	5	16	-137
COc1ccc(C(=O)Nc2ccccc2C(=O)NCc2ccccc2)cc1	92*	7	16	23	16
SMILES	USP30 inh	USP10 block	USP17 block	USP28 inh	USP8 block
O=C(Cn1cnc2ccccc21)N1CCc2ccccc21	-8	0	34*	5	1
C/C1=C/CC(O)/C=C/C(C)C(O)C(C)/C=C(\C)C(=O)c2c(O)c(C)cc3c2C(=O)C(Cl)=C(NC(=O)\C=C/C=C/C=C\C(C)C(O)CC1=O)C3=O (stereo unspecified)	-98	-18	74*	0	-90
COc1ccccc1C(=O)N[C@H]1[C@H](O)[C@H](O)C[C@@H]1c1ccccc1C	13	1	15	8	2
O=C(Nc1ccc(Cl)cn1)c1ccn(COc2ccccc2)n1	16	2	15	12	17
Fc1ccc(Cc2nc(-c3ccn4cnnc4c3)no2)cc1	-56	-3	-3	36*	-98
COc1cccc(OCCCn2c(C(C)NC(=O)c3ccco3)nc3ccccc32)c1 (stereo unspecified)	-8	0	51*	-6	2
Cc1oc2ncn3nc(C(C)Oc4cccc5ccccc45)nc3c2c1C (stereo unspecified)	-144	-11	32*	-9	78*
